# PubChem BioAssay
# Inconclusive results are not listed. Activity calls are given as the source filed them.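 How the source made its calls, unless noted: active means normalized viability below 100% at a tested concentration; inactive means the rest.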
# Experiments:
# [1] = growth inhibition of DIPG glioma cells, dose response, cell-based, SU-DIPG-XVII, MIPE5.0, CellTiter-Glo, qHTS (AID 1347060; cut-off not given, nearly all actives have AC50 up to about 26 µM;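 further: cells exposed to compound for 48 hours before viability readout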); conditions: SU-DIPG-XVII viability, CellTiter-Glo ATP luminescence
# [2] = growth inhibition of DIPG glioma cells, dose response, cell-based, SU-DIPG-XIII, MIPE4.0, CellTiter-Glo, qHTS (AID 1347061; cut-off not given, nearly all actives have AC50 up to about 37 µM;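 further: cells exposed to compound for 48 hours before readout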); conditions: SU-DIPG-XIII viability, CellTiter-Glo ATP luminescence
# [3] = growth inhibition of DIPG glioma cells, dose response, cell-based, JHH-DIPG-1, MIPE4.0, CellTiter-Glo, qHTS (AID 1347062; cut-off not given, nearly all actives have AC50 up to about 27 µM;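 further: cells exposed to compound for two days before readout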); conditions: JHH-DIPG-1 viability, CellTiter-Glo ATP luminescence
# [4] = growth inhibition of DIPG glioma cells, dose response, cell-based, SU-DIPG-IV, MIPE4.0, CellTiter-Glo, qHTS (AID 1347063; cut-off not given, nearly all actives have AC50 up to about 30 µM;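 further: compound exposure lasted 48 hours before the viability readout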); conditions: SU-DIPG-IV viability, CellTiter-Glo ATP luminescence
# [5] = growth inhibition of DIPG glioma cells, dose response, cell-based, SU-DIPG-XIII, MIPE5.0, CellTiter-Glo, qHTS (AID 1347064; cut-off not given, nearly all actives have AC50 up to about 23 µM;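 further: cells exposed to compound for 48 hours before the viability read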); conditions: SU-DIPG-XIII viability, CellTiter-Glo ATP luminescence
# [6] = viability loss in pontine glioma line – cell-based, SU-DIPG-XXV, MIPE5.0, CellTiter-Glo, qHTS, dose response (AID 1347065; cut-off not given, nearly all actives have AC50 up to about 26 µM;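 further: cells exposed to compound for 48 hours before ATP readout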); conditions: CellTiter-Glo ATP luminescence
# [7] = JHH-DIPG-1 glioma cell viability, MIPE5.0 library, CellTiter-Glo luminescence, qHTS (AID 1347067; cut-off not given, nearly all actives have AC50 up to about 26 µM;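 further: cells exposed to compound for 48 hours before readout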); conditions: JHH-DIPG-1 glioma viability, CellTiter-Glo ATP luminescence
# [8] = SU-DIPG-XXV glioma cell viability, MIPE5.0 library, qHTS (AID 1347068; cut-off not given, nearly all actives have IC50 up to about 30 µM;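 further: cells exposed to compound for 48 hours before viability readout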)
# [9] = modifiers of HSF1 nuclear foci, imaging, Selleck Cancer Library (AID 1347162; in the data active means plate-normalised HSF1 focus index below about 0.46); conditions: human cells, at 10 µM; SSMD: measured here: HSF1 foci SSMD mean; cell count: measured here: cell number; plate-normalised HSF1 focus index: stronger effect = lower value
# [10] = ovarian cancer cell viability with rucaparib, profiling panel, oncology-focused library, rucaparib conditional (AID 1508598); conditions: patient-derived ovarian cancer cells, CellTiter-Glo viability, 144 h, stronger effect = lower value
# [11] = LFS_MB_P medulloblastoma growth inhibition, cell-based, chromothripsis tumors, cisplatin or BGB combos (AID 1671449; in the data active means inhibition above about 80%;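 further: cells exposed for 96 hours; 0% = vehicle DMSO and 100% = killing by high DMSO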); conditions: LFS_MB_P medulloblastoma cells
# [12] = HDN33 neuroblastoma growth inhibition, cell-based, chromothripsis tumors, cisplatin or BGB combos (AID 1671450; in the data active means inhibition above about 80%;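 further: cells exposed to compound for four days; 0% = vehicle DMSO and 100% = cell killing by high DMSO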); conditions: HDN33 neuroblastoma cells, stronger effect = higher value
# [13] = ICB984 medulloblastoma cell growth inhibition, synergistic combos for chromothripsis tumors, cisplatin or BGB combos (AID 1671451; call rule not given here;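 further: cells exposed for 96 hours before readout; 0% = vehicle DMSO and 100% = killing by high DMSO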); conditions: ICB984 medulloblastoma cells, drug combinations, stronger effect = higher value
# [14] = HTB85 osteosarcoma cell growth inhibition, synergistic combos for chromothripsis tumors, BGB or cisplatin IC20 combos (AID 1671453; in the data active means inhibition above about 80%;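 further: cells exposed for 96 hours before readout; 0% = vehicle DMSO and 100% = high DMSO killing control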); conditions: HTB85 osteosarcoma cells, drug combinations, stronger effect = higher value
# [15] = MDA-MB-436 breast carcinoma cell growth inhibition, synergistic combos for chromothripsis tumors, BGB or cisplatin combos (AID 1671458; call rule not given here;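 further: cells exposed for 96 hours; 0% = vehicle DMSO and 100% = killing by high DMSO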); conditions: MDA-MB-436 breast carcinoma growth inhibition, drug combinations, stronger effect = higher value
# [16] = growth inhibition of BT084 medulloblastoma cells, cell-based, ICGC_MB145, cisplatin and BGB IC40 combos (AID 1671461; in the data active means inhibition above about 80%;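 further: cells exposed to drugs for 96 hours; 0% = vehicle DMSO and 100% = high DMSO full killing control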); conditions: drug combinations, stronger effect = higher value
# [17] = growth inhibition of RCMB18 medulloblastoma cells, cell-based, cisplatin and BGB IC40 combos (AID 1671462; in the data active means inhibition above about 80%;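 further: cells exposed to compound for four days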); conditions: stronger effect = higher value
structure (smiles),measurement,setting,value
CCCCc1nc2cc(/C=C/C(=O)NO)ccc2n1CCN(CC)CC,AC50,[1],1660 nM (active)
same,AC50,[2],14800 nM (active)
same,AC50,[3],296 nM (active)
same,AC50,[4],14.8 nM (active)
same,AC50,[5],1320 nM (active)
same,AC50,[6],332 nM (active)
same,AC50,[7],1050 nM (active)
same,IC50,[8],13200 nM (active)
same,SSMD,[9],-1.52
same,cell count,[9],7710
same,plate-normalised HSF1 focus index,[9],0.904 (inactive)
same,viability,"[10]; at 0.000305 µM, OCI-C5x cells, with rucaparib 10 µM, 100% = cells with rucaparib alone",109% (inactive)
same,viability,"[10]; at 0.000305 µM, OCI-C5x cells, without rucaparib",111% (inactive)
same,viability,"[10]; at 0.000305 µM, OCI-P5x cells, with rucaparib 20 µM, 100% = cells with rucaparib alone",93.3% (active)
same,viability,"[10]; at 0.000305 µM, OCI-P5x cells, without rucaparib",99.3% (active)
same,viability,"[10]; at 0.00122 µM, OCI-C5x cells, with rucaparib 10 µM, 100% = cells with rucaparib alone",115% (inactive)
same,viability,"[10]; at 0.00122 µM, OCI-C5x cells, without rucaparib",116% (inactive)
same,viability,"[10]; at 0.00122 µM, OCI-P5x cells, with rucaparib 20 µM, 100% = cells with rucaparib alone",98.6% (active)
same,viability,"[10]; at 0.00122 µM, OCI-P5x cells, without rucaparib",104% (inactive)
same,viability,"[10]; at 0.00488 µM, OCI-C5x cells, with rucaparib 10 µM, 100% = cells with rucaparib alone",117% (inactive)
same,viability,"[10]; at 0.00488 µM, OCI-C5x cells, without rucaparib",117% (inactive)
same,viability,"[10]; at 0.00488 µM, OCI-P5x cells, with rucaparib 20 µM, 100% = cells with rucaparib alone",95.5% (active)
same,viability,"[10]; at 0.00488 µM, OCI-P5x cells, without rucaparib",107% (inactive)
same,viability,"[10]; at 0.0195 µM, OCI-C5x cells, with rucaparib 10 µM, 100% = cells with rucaparib alone",110% (inactive)
same,viability,"[10]; at 0.0195 µM, OCI-C5x cells, without rucaparib",117% (inactive)
same,viability,"[10]; at 0.0195 µM, OCI-P5x cells, with rucaparib 20 µM, 100% = cells with rucaparib alone",93.4% (active)
same,viability,"[10]; at 0.0195 µM, OCI-P5x cells, without rucaparib",104% (inactive)
same,viability,"[10]; at 0.0781 µM, OCI-C5x cells, with rucaparib 10 µM, 100% = cells with rucaparib alone",96.7% (active)
same,viability,"[10]; at 0.0781 µM, OCI-C5x cells, without rucaparib",123% (inactive)
same,viability,"[10]; at 0.0781 µM, OCI-P5x cells, with rucaparib 20 µM, 100% = cells with rucaparib alone",88.6% (active)
same,viability,"[10]; at 0.0781 µM, OCI-P5x cells, without rucaparib",95.7% (active)
same,viability,"[10]; at 0.313 µM, OCI-C5x cells, with rucaparib 10 µM, 100% = cells with rucaparib alone",92.4% (active)
same,viability,"[10]; at 0.313 µM, OCI-C5x cells, without rucaparib",91.7% (active)
same,viability,"[10]; at 0.313 µM, OCI-P5x cells, with rucaparib 20 µM, 100% = cells with rucaparib alone",68.3% (active)
same,viability,"[10]; at 0.313 µM, OCI-P5x cells, without rucaparib",76.5% (active)
same,viability,"[10]; at 1.25 µM, OCI-C5x cells, with rucaparib 10 µM, 100% = cells with rucaparib alone",28.3% (active)
same,viability,"[10]; at 1.25 µM, OCI-C5x cells, without rucaparib",21.2% (active)
same,viability,"[10]; at 1.25 µM, OCI-P5x cells, with rucaparib 20 µM, 100% = cells with rucaparib alone",26.6% (active)
same,viability,"[10]; at 1.25 µM, OCI-P5x cells, without rucaparib",43.4% (active)
same,viability,"[10]; at 5 µM, OCI-C5x cells, with rucaparib 10 µM, 100% = cells with rucaparib alone",4.57% (active)
same,viability,"[10]; at 5 µM, OCI-C5x cells, without rucaparib",5.34% (active)
same,viability,"[10]; at 5 µM, OCI-P5x cells, with rucaparib 20 µM, 100% = cells with rucaparib alone",1.32% (active)
same,viability,"[10]; at 5 µM, OCI-P5x cells, without rucaparib",2.31% (active)
same,inhibition,"[11]; at 0.5 µM, stronger effect = higher value",-27.6% (inactive)
same,inhibition,"[11]; measured here: combination with BGB IC20, at 0.005 µM",-13.5%
same,inhibition,"[11]; measured here: combination with BGB IC40, at 0.005 µM",75.4%
same,inhibition,"[11]; measured here: combination with BGB IC40, at 0.05 µM",-21.7%
same,inhibition,"[11]; measured here: combination with cisplatin, at 0.5 µM, stronger effect = higher value",-26%
same,inhibition,"[11]; measured here: combination with cisplatin, at 5 µM, stronger effect = higher value",104%
same,inhibition,"[12]; BGB combo, at 5 µM",99.5%
same,inhibition,[12]; at 0.5 µM,64.3% (inactive)
same,inhibition,"[12]; cisplatin combo, at 5 µM",99.9%
same,inhibition,"[12]; measured here: with BGB IC20 combination, at 0.5 µM",57.9%
same,inhibition,"[12]; measured here: with cisplatin IC20 combination, at 0.5 µM",71.1%
same,inhibition,"[12]; single agent, at 5 µM",99.8%
same,inhibition,"[13]; BGB IC20 combo, at 0.005 µM",7.49%
same,inhibition,"[13]; BGB IC40 combo, at 0.005 µM",-8.13%
same,inhibition,"[13]; BGB IC40 combo, at 0.05 µM",90.2%
same,inhibition,[13]; at 0.5 µM,-30.3% (inactive)
same,inhibition,"[13]; cisplatin combo, at 0.05 µM",90.2%
same,inhibition,"[13]; cisplatin combo, at 0.5 µM",-38.4%
same,inhibition,"[13]; cisplatin combo, at 5 µM",-16.6%
same,inhibition,"[13]; measured here: 5 uM single agent, at 5 µM",-44.4%
same,inhibition,[14]; at 0.5 µM,60.4% (inactive)
same,inhibition,"[14]; measured here: with BGB IC20, at 0.5 µM",56%
same,inhibition,"[14]; measured here: with BGB IC20, at 5 µM",99.8%
same,inhibition,"[14]; measured here: with cisplatin IC20, at 0.5 µM",61.5%
same,inhibition,"[14]; measured here: with cisplatin IC20, at 5 µM",99.9%
same,inhibition,"[14]; single agent, at 5 µM",99.7%
same,inhibition,[15]; at 0.5 µM,23.8% (inactive)
same,inhibition,"[15]; measured here: BGB combination, at 0.5 µM",18.7%
same,inhibition,"[15]; measured here: BGB combination, at 5 µM",52.6%
same,inhibition,"[15]; measured here: cisplatin combination, at 0.5 µM",13.3%
same,inhibition,"[15]; measured here: cisplatin combination, at 5 µM",61.6%
same,inhibition,[16]; at 0.5 µM,51.2% (inactive)
same,inhibition,"[16]; cisplatin combination, at 0.5 µM",62.4%
same,inhibition,"[16]; cisplatin combination, at 5 µM",101%
same,inhibition,"[16]; measured here: BGB IC40 combination 0.05 uM, at 0.05 µM",-12.4%
same,inhibition,"[16]; single agent, at 5 µM",107%
same,inhibition,[17]; at 0.5 µM,35.2% (inactive)
same,inhibition,"[17]; cisplatin combo, at 5 µM",93.7%
same,inhibition,"[17]; measured here: BGB IC40 combination, at 0.05 µM",11.4%
same,inhibition,"[17]; measured here: combination with cisplatin, at 0.5 µM",47.6%
same,inhibition,"[17]; single agent, at 5 µM",89.4%
